The list is not random: actives were taken first. Their share in the collection is about 4.3%.
FAS-TE inh: inhibitors of human fatty acid synthase thioesterase domain; recombinant FAS-TE, OMFH fluorogenic substrate, fluorescence endpoint; inhibition, % at 15 µM; 360,000 compounds, 0.67% hits; P49327; AID 602261;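 active means compounds whose normalised, plate-corrected inhibition of enzyme fluorescence in the single-dose primary screen is 50% or more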;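 further: 0% = DMSO with enzyme and 100% = substrate without enzyme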
Target sequence (P49327 whole entry, looked up, the tested form may be a part): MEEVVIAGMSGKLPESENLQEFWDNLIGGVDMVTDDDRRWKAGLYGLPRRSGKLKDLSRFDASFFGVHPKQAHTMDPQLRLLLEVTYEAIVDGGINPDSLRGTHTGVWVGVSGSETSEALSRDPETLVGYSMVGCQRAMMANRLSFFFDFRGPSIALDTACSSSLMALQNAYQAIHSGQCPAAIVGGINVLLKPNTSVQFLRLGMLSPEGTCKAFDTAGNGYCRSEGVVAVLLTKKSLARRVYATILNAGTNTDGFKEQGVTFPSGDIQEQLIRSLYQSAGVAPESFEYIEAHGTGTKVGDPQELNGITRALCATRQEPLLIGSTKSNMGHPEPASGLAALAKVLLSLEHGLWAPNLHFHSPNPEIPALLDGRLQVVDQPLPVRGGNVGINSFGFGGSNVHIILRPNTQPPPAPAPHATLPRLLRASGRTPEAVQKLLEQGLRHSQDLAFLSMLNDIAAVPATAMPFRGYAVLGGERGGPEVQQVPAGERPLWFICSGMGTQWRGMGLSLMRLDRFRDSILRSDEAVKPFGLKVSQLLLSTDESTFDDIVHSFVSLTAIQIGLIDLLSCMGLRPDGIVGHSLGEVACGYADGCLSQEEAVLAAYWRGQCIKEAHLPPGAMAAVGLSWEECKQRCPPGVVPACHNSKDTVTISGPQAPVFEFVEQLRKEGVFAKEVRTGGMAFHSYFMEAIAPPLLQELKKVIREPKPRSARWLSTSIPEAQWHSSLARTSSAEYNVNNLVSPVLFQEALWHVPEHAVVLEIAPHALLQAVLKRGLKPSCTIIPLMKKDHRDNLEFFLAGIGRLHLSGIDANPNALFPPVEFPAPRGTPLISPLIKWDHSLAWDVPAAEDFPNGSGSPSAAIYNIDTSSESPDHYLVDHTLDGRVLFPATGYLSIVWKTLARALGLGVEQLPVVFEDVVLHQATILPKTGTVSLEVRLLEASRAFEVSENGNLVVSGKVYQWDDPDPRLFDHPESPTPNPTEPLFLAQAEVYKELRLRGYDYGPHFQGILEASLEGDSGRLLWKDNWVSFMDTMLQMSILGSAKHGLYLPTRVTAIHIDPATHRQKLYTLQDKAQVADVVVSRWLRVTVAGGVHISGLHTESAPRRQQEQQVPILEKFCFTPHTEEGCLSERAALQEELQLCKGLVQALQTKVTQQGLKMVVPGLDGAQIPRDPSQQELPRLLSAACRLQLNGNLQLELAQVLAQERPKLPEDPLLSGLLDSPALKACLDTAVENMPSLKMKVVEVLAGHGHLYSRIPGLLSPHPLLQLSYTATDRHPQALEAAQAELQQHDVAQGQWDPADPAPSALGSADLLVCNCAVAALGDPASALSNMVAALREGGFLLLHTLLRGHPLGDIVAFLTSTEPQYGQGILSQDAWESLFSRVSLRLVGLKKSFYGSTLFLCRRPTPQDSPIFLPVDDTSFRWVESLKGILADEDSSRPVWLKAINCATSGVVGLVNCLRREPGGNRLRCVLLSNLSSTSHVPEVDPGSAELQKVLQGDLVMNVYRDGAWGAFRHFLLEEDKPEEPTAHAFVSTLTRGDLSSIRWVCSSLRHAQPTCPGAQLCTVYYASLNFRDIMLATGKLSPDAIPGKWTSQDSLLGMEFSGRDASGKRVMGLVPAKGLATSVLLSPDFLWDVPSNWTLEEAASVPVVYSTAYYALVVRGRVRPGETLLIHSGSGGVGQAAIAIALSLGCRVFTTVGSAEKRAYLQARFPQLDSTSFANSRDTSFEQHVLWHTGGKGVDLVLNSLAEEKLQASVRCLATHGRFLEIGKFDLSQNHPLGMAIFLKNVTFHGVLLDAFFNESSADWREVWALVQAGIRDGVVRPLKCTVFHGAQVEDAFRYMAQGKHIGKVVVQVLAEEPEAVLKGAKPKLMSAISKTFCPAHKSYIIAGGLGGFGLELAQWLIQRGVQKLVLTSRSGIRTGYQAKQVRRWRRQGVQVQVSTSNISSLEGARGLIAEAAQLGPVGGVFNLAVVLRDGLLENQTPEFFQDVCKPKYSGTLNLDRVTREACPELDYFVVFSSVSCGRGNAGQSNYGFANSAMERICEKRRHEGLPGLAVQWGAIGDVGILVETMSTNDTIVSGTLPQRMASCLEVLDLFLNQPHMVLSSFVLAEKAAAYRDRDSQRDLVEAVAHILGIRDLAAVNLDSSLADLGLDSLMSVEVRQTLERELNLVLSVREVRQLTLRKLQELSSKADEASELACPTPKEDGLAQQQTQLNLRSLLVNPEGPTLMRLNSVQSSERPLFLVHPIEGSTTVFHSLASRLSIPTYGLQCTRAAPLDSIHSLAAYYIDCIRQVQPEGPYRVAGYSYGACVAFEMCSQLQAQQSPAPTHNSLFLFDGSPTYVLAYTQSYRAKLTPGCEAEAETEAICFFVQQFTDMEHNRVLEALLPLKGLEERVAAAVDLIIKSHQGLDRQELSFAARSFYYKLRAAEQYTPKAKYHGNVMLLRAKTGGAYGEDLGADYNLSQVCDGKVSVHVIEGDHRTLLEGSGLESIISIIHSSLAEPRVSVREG
rCAG RNA binder: binds r(CAG) RNA repeats | r(CAG) RNA repeat, TO-PRO-1 dye displacement fluorescence | 370,000 compounds, 1.3% hits | inhibition, % at 3 µM;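 active means inhibition above the plate cutoff, the mean of all test compounds on that plate plus 3 SD, cut at about 35% in these data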;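 further: 0% = DMSO alone and 100% = 100 µM mitoxantrone as full dye displacement; higher means more dye released from RNA so lower well fluorescence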
GRIN3A LBD mod: modulates the human NR3A ligand-binding domain; AID 1259313; 340,000 compounds, 2.5% hits; Tm shift relative to glycine control, % at 25 µM; NR3A LBD differential scanning fluorimetry, Tm shift; 0% = protein alone, 100% = glycine-bound protein;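 active means melting temperature shift of at least 10% of the positive control shift, at one fixed dose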
NadD block: blocks S. aureus nicotinate mononucleotide adenylyltransferase | purified NadD enzyme, colorimetric absorbance read-out | inhibition, % at 20 µM | 360,000 compounds, 0.78% hits | AID 602399; in the data active means inhibition above about 26%
Active calls of the source: *; x = no result given.

SMILES	FAS-TE inh	rCAG RNA binder	GRIN3A LBD mod	NadD block
CCNC(=S)Nc1ccc(-c2nc3ccccc3[nH]2)cc1	-1	5	28*	-4
O=C(Nc1ccc2nc(-c3ccc(Br)o3)[nH]c2c1)c1cccs1	4	6	21*	5
c1ccc2c(-c3nn[nH]n3)cccc2c1	-9	1	12*	-6
CC(C)(C)OC(=O)N1CCC(C(=O)O)CC1	-8	4	3	-3
COc1ccc(CCNC(=O)c2ccc3c(c2)ncn3C2CCCCC2)cc1	x	3	x	x
COCCN1Cc2cccc(C(=O)Nc3ccc(-c4nc5ccccc5[nH]4)cc3)c2C1=O	-8	0	3	-3
O=C(N/N=C/c1ccc(O)cc1)NC12CC3CC(CC(C3)C1)C2	30	2	10*	-5
CN(C)c1ccc(NC(=O)NC2CCCCN(Cc3cccc(Cl)c3)C2=O)cc1 (stereo unspecified)	x	6	x	x
CCOc1ccc(NC(=O)Nc2cccs2)cc1	-8	4	19*	-5
COc1ccc(OC)c(CNS(=O)(=O)c2ccccc2Br)c1	x	2	x	x
CCN(CC)C(=O)CC[C@@H]1CC[C@]2(CCCN(S(C)(=O)=O)C2)O1	x	0	x	x
CC(C)CCNC(=S)Nc1ccccn1	-2	-2	-2	10
COc1ccc(-n2nc(C)cc2N)cc1	-2	-4	-1	0
O=C(NN1C(=O)/C(=C/c2ccc(O)cc2)SC1=S)c1ccccc1O	-15	2	16*	-7
Cc1ccc(-n2c(SCC(=O)c3ccc(F)cc3)nnc2-c2cnccn2)cc1	x	2	x	x
COc1ccc(C)cc1NC(=O)c1ccc(NS(=O)(=O)c2cccs2)cc1	6	24	-6	-4
COc1ccccc1NC(=S)NC(=O)c1ccc(-c2ccc(Cl)cc2)o1	22	8	-9	-1
CCOc1ccc2nc3ccc4[nH]onc4c3c2c1	-48	18	31*	-9
CCNC(=O)N1CCN(c2ccc(N3CCN(C(=O)NCC)[C@@H](C)C3)c(C)c2)[C@H](C)C1	x	0	x	x
Cc1ccc(OC(=O)CCC(=O)Nc2ccc(S(=O)(=O)Nc3cc(C)on3)cc2)cc1	-3	-1	1	4
C#CCOCCOCCOCCNc1nc(N2CCN(C(=O)CCCCCCCCCCNC(=O)[C@@H](CCC(=O)O)n3cc(CCCCCN)nn3)CC2)nc(N2CCN(C(=O)CCCCCCCCCCNC(=O)[C@H](CCCCN)n3cc(C[C@@H](C)CC)nn3)CC2)n1	-24	x	-5	36*
CCC(CC)C(=O)Nc1cccc(C(=O)Nc2ccc(S(N)(=O)=O)cc2)c1	-8	3	0	-4
COc1ccccc1Nc1nc(-c2cccc([N+](=O)[O-])c2)nc2ccccc12	17	2	-3	5
O=C(N/N=C/c1ccc(O)cc1)c1csc2ccccc12	2	5	23*	4
COCCCNC(=O)c1ccccc1SC	-8	-2	13*	-2
SMILES	FAS-TE inh	rCAG RNA binder	GRIN3A LBD mod	NadD block
CN(C)c1ccc(/C=C/c2nc3ccccc3s2)cc1	15	-2	11*	4
C=CCN(C(=O)CCC(=O)Nc1cc(C)on1)C(C(=O)NC(C)(C)C)c1cccc(OC)c1OC (stereo unspecified)	-4	-3	401*	1
CCc1nnc(NC(=S)Nc2ccccc2)s1	-10	11	-11	-3
O=C(COC(=O)c1cc(NS(=O)(=O)c2cccs2)ccc1O)Nc1cc(Cl)ccc1Cl	8	14	30*	2
COC(=O)NCC(c1ccco1)N1CCN(c2ccc(OC)cc2)CC1 (stereo unspecified)	-5	3	2	-2
COc1ccc(Sc2cccc(Cl)c2)c(C(=O)O)c1	x	5	x	x
COc1ccc(CNCC#Cc2ccc(C)cc2)c(OC)c1	x	1	x	x
Cc1ccc(C)c(N(CC(=O)N/N=C/c2ccc(-c3ccc([N+](=O)[O-])cc3)o2)S(=O)(=O)c2ccccc2)c1	42	19	-5	32*
O=C(NCc1ccc(Cl)cc1)C1C2C=CC3(CN(Cc4ccccc4)C(=O)C13)O2 (stereo unspecified)	x	0	x	x
Fc1ccc(CCNC(=S)Nc2ccc(F)cc2)cc1	-6	-5	19*	3
CC(C)C[C@H](NC(=O)c1[nH]cnc1C(=O)Nc1ccc(CNC(=O)OC(C)(C)C)cc1)C(=O)OCc1ccccc1	19	16	36*	16
CC(C)(C)OC(=O)NCCCCCNC(=O)c1[nH]cnc1C(=O)N[C@@H](CCCCNC(=O)OC(C)(C)C)C(=O)OC(C)(C)C	68*	x	3	5
CCC(=O)c1ccc(N2CCN(C(=O)COc3ccccc3F)CC2)c(F)c1	0	-4	0	-3
CCC(=O)N1CCN(CCN=CC2=C(O)CC(C)(C)CC2=O)CC1	-8	-4	13*	-2

Screens deposited in PubChem BioAssay by several laboratories.
